NPC1 promoter act: NPC1 promoter activation; Potency, µM (top dose mostly 9.22 µM), for inactives: at the highest dose activation, hits mostly activators; AID 485313; Huh7 NPC1 promoter luciferase reporter, 24 h; actives 2.4% (n = 320,000); also: % of control where 0% means no effect; nearly all actives have a fitted effect of over 60% in size
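Luminescence read-out of NPC1 promoter-driven luciferase in stably transfected Huh7 cells; compounds delivered in DMSO and left 24 h at 37C, 5% CO2, qHTS titration format.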
SMN2 splice up: enhancers of SMN2 splice variant expression | HEK293 SMN2-luciferase splicing reporter, luminescence, 30-36 h | actives 2.8% (n = 210,000) | Potency, µM (series often up to 46.1 µM), without a hit: at the highest dose activity change, positive = activation, actives largely listed as activators | AID 1458; also: % of control where 0% means no effect; nearly all actives have a fitted effect of over 55% in size
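qHTS luciferase splicing reporter: luminescence rises when SMN2 exon 7 is included in transfected HEK293 cells. Compound exposure lasted 30-36 h at 37C, with 4.5 mM final sodium butyrate as control, followed by a ONE-Glo read.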
KinaseGlo FLuc: counter-screen: inhibitors of Kinase-Glo firefly luciferase. Q27757. Kinase-Glo luciferase, ATP luminescence, 8 min. Potency, µM (series often up to 38.3 µM), for inactives: at the top dose activity change, negative = inhibition, actives largely listed as inhibitors. actives 0.28% (n = 200,000); also: % is scaled to controls: 0 for no effect and ±100 for the full control effect; nearly all actives have a fitted effect of over 60% in size
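Compounds were added to a substrate mix at pH 7.2 (50 mM imidazole, 10 uM ATP, within the enzyme's linear range), followed by Kinase-Glo detection reagent; luminescence was measured after 8 minutes at ambient temperature.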
FLuc counter: counter-screen for miR-21 project: firefly luciferase inhibitors or activators; P08659; purified FLuc, Km substrates, luminescence inhibition; Potency, µM (doses to about 57.5 µM), for inactives: top-dose activity change, negative = inhibition, most hits filed as inhibitors; actives 6.9% (n = 360,000); AID 588342;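 also: plate controls were vehicle for no effect and reference inhibitor for full effect; nearly all actives have a fitted effect of over 55% in size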
Target sequence (P08659 whole entry, looked up): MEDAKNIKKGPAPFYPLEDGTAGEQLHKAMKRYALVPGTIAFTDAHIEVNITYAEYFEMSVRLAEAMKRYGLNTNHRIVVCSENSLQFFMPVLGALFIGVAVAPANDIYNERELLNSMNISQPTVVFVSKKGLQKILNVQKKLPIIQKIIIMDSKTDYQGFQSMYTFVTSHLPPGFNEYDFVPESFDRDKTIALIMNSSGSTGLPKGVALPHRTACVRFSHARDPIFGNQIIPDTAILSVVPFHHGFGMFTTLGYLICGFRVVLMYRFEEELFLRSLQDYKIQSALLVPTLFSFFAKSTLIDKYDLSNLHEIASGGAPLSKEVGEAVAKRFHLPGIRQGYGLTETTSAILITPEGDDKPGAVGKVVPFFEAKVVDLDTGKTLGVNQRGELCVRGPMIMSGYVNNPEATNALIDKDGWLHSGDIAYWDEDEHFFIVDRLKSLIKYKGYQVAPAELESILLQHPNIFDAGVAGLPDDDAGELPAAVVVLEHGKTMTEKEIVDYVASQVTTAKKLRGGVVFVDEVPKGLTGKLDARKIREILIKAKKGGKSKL
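Biochemical qHTS of compounds, final roughly 60 µM downward over six points, against 10 nM purified firefly luciferase using Km concentrations of substrates (10 uM D-luciferin, 10 uM ATP) in Tris acetate pH 7.5 buffer; luminescence output.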
Rab9 prom act: Rab9 promoter activation. Huh7 Rab9 promoter-luciferase reporter, luminescence, 24 h. Potency, µM (doses to about 9.22 µM), without a hit: top-dose activation, negative = inhibition, hits mostly activators. actives 2.8% (n = 320,000); also: % of control where 0% means no effect; nearly all actives have a fitted effect of over 60% in size
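Using Huh7 cells stably transfected with Rab9 promoter–luciferase, compounds were incubated 24 h at 37 °C, 5% CO2; luciferase luminescence was read 10 min after reagent addition.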
ELG1 genotox: genotoxicity induction in ELG1-luciferase HEK293T cells; HEK293T ELG1-luciferase reporter, luminescence, 16 h; Potency, µM (top dose mostly 46 µM), for the others: at the top dose activity change, positive = activation, usual class: activators; actives 1.3% (n = 330,000); AID 504466; also: % of control where 0% means no effect; nearly all actives have a fitted effect of over 60% in size
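Reporter readout depends on ELG1 protein level, which increases with genetic stress. After 16 hr compound exposure at 37 °C, luciferase activity was quantified using ONE-Glo.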
The depositor's hits bear a star; ? = inconclusive; nt = no result given; [ ] = another dose, or the depositor's remark. An excerpt weighted towards active compounds, which were near 7.5% of everything screened. Calls follow the shape of the dose curve; as a rule, active = well fitted curve in the direction sought with a large enough effect; inconclusive = small, poorly fitted or top-dose-only effect, or another doubt; inactive = no such curve, though single readings can be large; an effect the other way counts as inactive or inconclusive. Potency is read from the fitted curve at half-maximal effect.

SMILES	NPC1 promoter act	SMN2 splice up	KinaseGlo FLuc	FLuc counter	Rab9 prom act	ELG1 genotox
COc1ccc(-c2cc(C(=O)N3CCCC(C(F)(F)F)C3)c3ccccc3n2)cc1OC (configuration not stated)	-0.9%	nt	nt	?	0.7%	-16.5%
Nc1nc(-c2ccccc2)cc(N2CCCCC2)n1	-2.6%	5.9%	1.9%	3.6%	-6.0%	2.1%
Cc1occc1C(=O)O/N=C(\N)c1ccc(Cl)cc1	?	nt	nt	9.53µM*	3.98µM*	?
COC(=O)c1ccc(NC(c2ccc(Cl)cc2)P(=O)(OC)OC)cc1 (configuration not stated)	-2.0%	-4.7%	1.4%	26.9µM*	-1.4%	3.7%
NNc1ccc(Cl)c(C(=O)O)c1	1.26µM*	nt	nt	12µM*	1.26µM*	?
N#CC(=NCc1cccnc1)C1=C(O)c2ccccc2C1=O	5.7%	nt	nt	-2.9%	1.9%	-6.7%
CC1CCN(c2nc3ccc(C(=O)N4CCN(Cc5ccccc5)CC4)cc3s2)CC1	15.8%	-57.3%	0.3%	16.9µM*	24.6%	?
O=C1CCCC1C(=O)Nc1ccc2ccccc2c1 (configuration not stated)	16.2%	nt	nt	16.9µM*	14.5%	10.9%
Cc1cc(C)c(S(=O)(=O)Nc2cc(-c3cn4ccccc4n3)ccc2C)cc1C	nt	5.7%	nt	?	nt	nt
COc1ncc2nc(-c3ccccc3)c(=O)n(C[C@H]3CCCO3)c2n1	nt	9.4%	1.0%	nt	nt	nt
COc1cc(/C=C(/C#N)c2nc3ccccc3[nH]2)ccc1Oc1ncccc1[N+](=O)[O-]	1.4%	1.6%	-0.8%	-15.9%	6.6%	14.8%
Cc1cc(N2CCN(C)CC2)nc2ccc(NC(=O)Nc3ccccc3Cl)cc12	nt	nt	nt	1.69µM*	nt	nt
CCN(C(=O)CN1CCN(S(=O)(=O)c2ccccc2C(F)(F)F)CC1)c1c(N)n(Cc2ccccc2)c(=O)[nH]c1=O	-0.9%	10.4%	2.6%	3.2%	-2.4%	1.8%
Clc1ccc(CSc2ccc(-c3ccco3)nn2)cc1	?	?	-4.9%	?	?	15.0%
Cc1ccc(C(=O)N/N=C/c2ccc(OC(=O)c3ccccc3Cl)cc2)cn1	5.2%	nt	nt	-8.5%	4.9%	1.9%
COC(=O)Cc1c(C)c2ccc(OC(=O)c3ccco3)cc2oc1=O	-0.3%	-3.6%	-1.1%	16.9µM*	1.2%	4.2%
OCc1cn(-c2ccccc2)nc1-c1ccco1	?	-4.6%	-10.4%	16.9µM*	23.8%	?
S=C(Sc1ccc(Cl)cc1)Sc1ccc(Cl)cc1	-43.5%	nt	nt	-11.4%	-66.6%	11.8%
O=C(N/N=C\c1cc(Br)cs1)c1ccncc1	-38.2%	nt	nt	?	3.6%	-6.0%
COc1ccc(OC)c(S(=O)(=O)n2ccnc2C(C)C)c1	-4.7%	nt	nt	2.3%	0.6%	-2.7%
Fc1cccc(CSc2ccc(-c3cccs3)nn2)c1	nt	nt	nt	9.53µM*	nt	nt
CCN(CC)c1ccc(/C=N/N2C(=O)c3ccccc3C2=O)c(O)c1	21.0%	?	-6.0%	?	23.4%	-3.6%
CN(C)C=Nc1ccc2nn(-c3ccccc3)nc2c1	2.82µM*	5.01µM*	-8.1%	5.36µM*	1µM*	?
COc1cccc(/C=N/NC(=O)c2cc3c(OC)cccc3[nH]2)c1OC	2.1%	0.6%	1.2%	21.3µM*	-8.0%	-3.0%
Cc1c(NC(=O)C(C)OC(=O)c2c3c(nc4ccccc24)CCC3)c(=O)n(-c2ccccc2)n1C (configuration not stated)	-3.5%	-3.2%	3.6%	-5.5%	3.2%	-6.3%
SMILES	NPC1 promoter act	SMN2 splice up	KinaseGlo FLuc	FLuc counter	Rab9 prom act	ELG1 genotox
Brc1ccc(OCCCOc2cccc3cccnc23)cc1	0.6%	nt	nt	?	0.6%	6.6%
O=C(NCC(c1ccc2c(c1)OCO2)N1CCOCC1)c1c(F)cccc1F (configuration not stated)	nt	nt	nt	-3.7%	nt	nt
N/C(=N\OC(=O)c1ccc(Cl)cc1)c1ccc(Cl)cc1	?	?	-7.2%	3.01µM*	?	?
O=c1c2[nH]c3ccccc3c2ncn1C1CCCCC1	4.47µM*	1.6%	-2.7%	?	?	?
Cc1ccc(Nc2ncnc(-n3cccc3)n2)cc1Cl	?	nt	nt	2.69µM*	3.16µM*	?
O=C(/C=C/c1c(F)cccc1Cl)Nc1ncccn1	2.82µM*	14.1µM*	-9.3%	15.1µM*	2.51µM*	?
Cc1nc2c(-c3ccccc3)c(C)nn2c(C)c1CCC(=O)N1CCOCC1	-1.9%	-2.7%	-3.1%	-5.9%	0.4%	-0.6%
CCOc1ccccc1C(=O)NCC(=O)N1CCN(Cc2ccc3c(c2)OCO3)CC1	-2.8%	nt	nt	5.6%	-3.0%	2.3%
O=C(Nc1nc(-c2ccc(F)c(F)c2)cs1)c1ccc(OCC2CCCO2)cc1 (configuration not stated)	-28.1%	nt	nt	-25.9%	-34.3%	-2.1%
Cc1ccc(NC2=CC(=O)CCC2)cc1C	1.7%	-12.9%	-1.3%	0.2%	-3.2%	-0.1%
O=[N+]([O-])c1cc(/C=N/O)ccc1Oc1cccc(Cl)c1	-8.1%	-6.1%	-4.7%	-13.4%	-11.9%	14.1%
CN(c1ccccc1C(=O)Nc1ccccc1-c1ccccc1)S(C)(=O)=O	-1.3%	nt	nt	-1.4%	-2.1%	-2.7%
CCN(Cc1ccccc1)Cc1c(O)ccc2oc(C)c(C(=O)Nc3ccccc3C)c12	nt	-10.5%	nt	-6.5%	nt	nt
CCCCNc1ccc(-c2nc(-c3ccccn3)no2)cc1[N+](=O)[O-]	nt	nt	nt	-3.4%	nt	nt
Cc1cc(Nc2ccccc2)n(C(=O)c2ccccc2)n1	10.0%	-13.2%	20.9%	12µM*	28.5%	?
COc1ccccc1-c1ccc(NC2CCCC2)nn1	26.4%	11.2µM*	-5.2%	13.5µM*	?	?
CC(C)NC(=O)NC(=O)COc1c(F)c(F)cc(F)c1F	-1.9%	23.3%	-5.1%	1.4%	1.8%	-2.5%
CCN(C(=O)CN1C(=O)S/C(=C\c2cccc(OC)c2)C1=O)C1CCS(=O)(=O)C1 (configuration not stated)	-16.4%	nt	nt	?	1.8%	3.5%
CN(Cc1nccs1)C(=O)c1ccc2nc(Cc3ccccc3F)oc2c1	0.7%	nt	nt	2.9%	0.0%	-2.3%
Cc1ccc(Sc2cc(C)nc(-c3ccccn3)n2)cc1	20.5%	nt	nt	16.9µM*	4.6%	5.9%
Cc1ccc(/C=N\Nc2cn[nH]c(=O)c2Cl)cc1	29.3%	17.9%	-4.7%	23.9µM*	?	20.6µM*
O=C(N/N=C/c1cccc(OC(=O)c2ccccc2Cl)c1)c1cccnc1	24.1%	nt	nt	23.9µM*	10.5%	18.1%
CCOc1ccc2[nH]c(=O)c(CN(Cc3cccnc3)C(=O)Nc3ccccc3OC)cc2c1	-0.7%	?	-4.6%	16.9µM*	-4.1%	1.5%
Cc1nc2c(-c3ccc(Cl)cc3)cnn2c(N)c1-c1ccc(F)cc1	14.6%	nt	nt	1.69µM*	?	6.51µM*
CCOC(=O)Cc1csc2nc(-c3ccccc3)nn12	-2.6%	nt	nt	-14.8%	0.2%	-0.2%

Screening results as filed in PubChem BioAssay.
